Results reported in PubChem BioAssay (NCATS).
Several values for one entry are separate records, joined by “and”; a condition that tells them apart may be missing. Equal values may be shown once. Records with an inconclusive call do not appear. A structure can be active in one record and inactive in another. Activity calls are given as the source filed them. Unless noted, calls come from the whole dose curve; as a rule, active = well fitted curve in the direction sought with a large enough effect; inconclusive = small, poorly fitted or top-dose-only effect, or another doubt; inactive = no such curve, though single readings can be large; an effect the other way counts as inactive or inconclusive.

What was measured:
CASKI = experiment: Primary qHTS to identify gynecologic anti-cancer compounds using libraries of approved drugs and bioactive compounds (AID 1345084); conditions: Gynecologic cancer cell panel viability, ATPlite luminescence, 48 h; series mostly up to 57.5 µM; note: nearly all actives have a fitted effect of over 55% in size; note: potency is the fitted concentration of half-maximal effect; for activity change, negative = cytotoxicity: % is set by controls: 0 for no effect and ±100 for the full control effect
Outline: (§1)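 Cell viability after 48 h drug treatment, ATPlite luminescence readout; five doses.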

Es-2 = experiment: as above; conditions: Gynecologic cancer cell panel viability, ATPlite luminescence, 48 h; series mostly up to 57.5 µM
Outline: as §1

HeLa = experiment: as above; conditions: Gynecologic cancer cell panel viability, ATPlite luminescence, 48 h; series mostly up to 57.5 µM
Outline: as §1

Hek293T = experiment: as above; conditions: Gynecologic cancer cell panel viability, ATPlite luminescence, 48 h, control line for the selectivity index; series mostly up to 57.5 µM
Outline: as §1

JEG-3 = experiment: as above; conditions: Gynecologic cancer cell panel viability, ATPlite luminescence, 48 h; series mostly up to 57.5 µM
Outline: as §1

OV90 = experiment: as above; conditions: Gynecologic cancer cell panel viability, ATPlite luminescence, 48 h; series mostly up to 57.5 µM
Outline: as §1

PA-1 = experiment: as above; conditions: Gynecologic cancer cell panel viability, ATPlite luminescence, 48 h; series mostly up to 57.5 µM
Outline: as §1

SKOV3 = experiment: as above; conditions: Gynecologic cancer cell panel viability, ATPlite luminescence, 48 h; series mostly up to 57.5 µM
Outline: as §1

Tov-21-G = experiment: as above; conditions: Gynecologic cancer cell panel viability, ATPlite luminescence, 48 h; series mostly up to 57.5 µM
Outline: as §1

Tov112D = experiment: as above; conditions: Gynecologic cancer cell panel viability, ATPlite luminescence, 48 h; series mostly up to 57.5 µM
Outline: as §1

astro = experiment: Drug repurposing screens with cells derived from glioblastoma tumor samples (AID 1345199); conditions: viability, ATP luminescence, 48 h; series mostly up to 45.9 µM; note: nearly all actives have a fitted effect of over 40% in size; note: potency is the fitted concentration of half-maximal effect; for activity, negative = cell killing: % is set by controls: 0 for no effect and ±100 for the full control effect
Outline: (§2)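 Four patient lines of CD133+ GBM neurospheres were screened at several concentrations; hits were retested in those lines plus three slower-growing GBM lines, using 48-hour treatment and ATP-based viability.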

[1] = as above; conditions: GBM patient neurospheres viability, ATP luminescence, 48 h
Outline: as §2

[2] = molecular target: Nuclear receptor subfamily 1 group I member 2 (Rattus norvegicus) (UniProt Q9R1A7); experiment: qHTS assay for small molecule activators of the rat pregnane X receptor (rPXR) signaling pathway (AID 651751; call rule not given here; note: 0% is about no effect); conditions: rPXR reporter cells, luciferase (One-Glo), 24 h
Sequence of Nuclear receptor subfamily 1 group I member 2 (Rattus norvegicus) (Q9R1A7 whole entry, looked up): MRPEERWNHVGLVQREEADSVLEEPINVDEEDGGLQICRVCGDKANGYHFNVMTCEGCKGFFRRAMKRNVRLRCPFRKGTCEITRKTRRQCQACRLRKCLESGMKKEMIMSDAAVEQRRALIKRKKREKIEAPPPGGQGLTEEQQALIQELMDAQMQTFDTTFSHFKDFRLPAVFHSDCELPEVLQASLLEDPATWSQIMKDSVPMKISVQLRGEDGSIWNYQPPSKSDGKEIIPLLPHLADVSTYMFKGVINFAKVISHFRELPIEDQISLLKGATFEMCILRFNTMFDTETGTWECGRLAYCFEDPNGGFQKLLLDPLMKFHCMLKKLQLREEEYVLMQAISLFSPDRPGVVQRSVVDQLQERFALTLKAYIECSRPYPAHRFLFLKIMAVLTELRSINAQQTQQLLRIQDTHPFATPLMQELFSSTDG

[3] = at 21.2 µM (top of the series), tumour line B
[4] = at 45.9 µM (top of the series), tumour line B
[5] = at 45.9 µM (top of the series), tumour line D
[6] = at 46 µM (top of the series), tumour line A
[7] = at 46.1 µM (top of the series), tumour line C

CCCCC(CC)COC(=O)C(C#N)=C(c1ccccc1)c1ccccc1 (centres undefined)
inactive: Potency (CASKI) | Potency (Es-2) | Potency (HeLa) | Potency (Hek293T) | Potency (JEG-3) | Potency (OV90) | Potency (PA-1) | Potency (SKOV3) | Potency (Tov-21-G) | Potency (Tov112D) | Potency (astro)

N=C(N=C(N)N)N1CCOCC1
inactive: Potency (CASKI) | Potency (Es-2) | Potency (HeLa) | Potency (Hek293T) | Potency (JEG-3) | Potency (OV90) | Potency (PA-1) | Potency (SKOV3) | Potency (Tov-21-G) | Potency (Tov112D) | activity, negative = cell killing [1, 3] 4.28% | activity, negative = cell killing ([1]; at 21.3 µM (top of the series), tumour line A) -14.6% | Potency (astro)

CCC(C)(Oc1ccc(C2(c3ccc(OC(C)(CC)C(=O)O)cc3)CCCCC2)cc1)C(=O)O (centres undefined)
inactive: Potency (CASKI) | Potency (Es-2) | Potency (HeLa) | Potency (Hek293T) | Potency (JEG-3) | Potency (OV90) | Potency (PA-1) | Potency (SKOV3) | Potency (Tov-21-G) | Potency (Tov112D) | Potency (astro)

COc1c(O)cc2c(c1O)[C@@H]1O[C@H](CO)[C@@H](O)[C@H](O)[C@H]1OC2=O
inactive: Potency (CASKI) | Potency (Es-2) | Potency (HeLa) | Potency (Hek293T) | Potency (JEG-3) | Potency (OV90) | Potency (PA-1) | Potency (SKOV3) | Potency (Tov-21-G) | Potency (Tov112D) | activity, negative = cell killing ([1]; at 20 µM (top of the series), tumour line C) -10.5% | activity, negative = cell killing [1, 3] -10.4% | activity, negative = cell killing ([1]; at 21.2 µM (top of the series), tumour line D) -25.7% | Potency (astro)

CS(=O)(=O)OCCCCOS(C)(=O)=O
inactive: Potency (CASKI) | Potency (Es-2) | Potency (HeLa) | Potency (Hek293T) | Potency (JEG-3) | Potency (OV90) | Potency (PA-1) | Potency (Tov-21-G) | Potency (Tov112D) | activity, negative = cell killing [1, 4] -4.65% | activity, negative = cell killing [1, 5] -5.18% | activity, negative = cell killing [1, 6] -16.3% | activity, negative = cell killing [1, 7] -0.778% | Potency (astro) | max response [2] 1.78% and 1.87% and -0.923%

O=C(NOCC1CC1)c1ccc(F)c(F)c1Nc1ccc(I)cc1Cl
28.2 µM (active) and inactive: Potency (Tov112D)
inactive: Potency (CASKI) | Potency (Es-2) | Potency (HeLa) | Potency (Hek293T) | Potency (JEG-3) | Potency (SKOV3)
active: Potency (OV90) 7.08 µM and 3.55 µM | Potency (astro) 2.51 µM

O=C(O)c1cccc(-c2noc(-c3ccccc3F)n2)c1
active: Potency (CASKI) 11.2 µM and 14.1 µM | Potency (Es-2) 3.16 µM and 6.31 µM | Potency (HeLa) 7.08 µM and 10 µM | Potency (Hek293T) 4.47 µM and 7.08 µM | Potency (JEG-3) 7.94 µM and 11.2 µM | Potency (OV90) 12.6 µM | Potency (PA-1) 3.55 µM and 7.94 µM | Potency (SKOV3) 10 µM and 12.6 µM | Potency (Tov-21-G) 5.01 µM and 8.91 µM | Potency (Tov112D) 7.94 µM and 10 µM | Potency (astro) 2.51 µM

Cc1nc2n(c(=O)c1CCN1CCC(c3noc4cc(F)ccc34)CC1)CCCC2
inactive: Potency (CASKI) | Potency (Es-2) | Potency (HeLa) | Potency (Hek293T) | Potency (JEG-3) | Potency (OV90) | Potency (PA-1) | Potency (SKOV3) | Potency (Tov-21-G) | Potency (Tov112D) | activity, negative = cell killing [1, 4] -28.4% | activity, negative = cell killing [1, 7] -9.67% | Potency (astro)
active: Potency ([1]; tumour line A) 3.55 µM | Potency ([1]; tumour line D) 11.2 µM

COc1cc2nc(N3CCN(C(=O)C4CCCO4)CC3)nc(N)c2cc1OC (centres undefined)
inactive: Potency (CASKI) | Potency (Es-2) | Potency (HeLa) | Potency (Hek293T) | Potency (JEG-3) | Potency (OV90) | Potency (Tov-21-G) | Potency (Tov112D) | activity, negative = cell killing [1, 4] -11.4% | activity, negative = cell killing [1, 5] -6.51% | activity, negative = cell killing [1, 7] -17.4% | Potency (astro)

CCN(CCO)CCCC(C)Nc1ccnc2cc(Cl)ccc12 (centres undefined)
active: Potency ([1]; tumour line A) 11.2 µM
inactive: activity change, negative = cytotoxicity (CASKI) 22.4% [at 6.55 µM] and 10.4% [at 6.55 µM] | activity change, negative = cytotoxicity (Es-2) -1.37% [at 6.55 µM] and -0.815% [at 6.55 µM] | activity change, negative = cytotoxicity (HeLa) 2.67% [at 6.55 µM] and -11.2% [at 6.55 µM] | activity change, negative = cytotoxicity (Hek293T) 9.38% [at 6.55 µM] and 2.44% [at 6.55 µM] | activity change, negative = cytotoxicity (JEG-3) -0.0768% [at 6.55 µM] and 4.75% [at 6.55 µM] | activity change, negative = cytotoxicity (OV90) -3.69% [at 6.55 µM] | activity change, negative = cytotoxicity (PA-1) 16.5% [at 6.55 µM] and 2.35% [at 6.55 µM] | activity change, negative = cytotoxicity (SKOV3) -2.72% [at 6.55 µM] and 0.445% [at 6.55 µM] | activity change, negative = cytotoxicity (Tov-21-G) 2.96% [at 6.55 µM] and -2.5% [at 6.55 µM] | activity change, negative = cytotoxicity (Tov112D) 10.4% [at 6.55 µM] and 2.64% [at 6.55 µM] | activity, negative = cell killing [1, 4] -10.8% | activity, negative = cell killing [1, 5] -19.9% | activity, negative = cell killing [1, 7] 3.19% | Potency (astro)

Nc1ncn([C@H]2C[C@H](O)[C@@H](CO)O2)c(=O)n1
inactive: Potency (CASKI) | Potency (Es-2) | Potency (HeLa) | Potency (Hek293T) | Potency (JEG-3) | Potency (OV90) | Potency (SKOV3) | Potency (Tov-21-G) | activity, negative = cell killing [1, 4] -23% | activity, negative = cell killing [1, 5] -5.51% | activity, negative = cell killing [1, 6] -24.9% | activity, negative = cell killing [1, 7] -19.7% | Potency (astro)
